Results published in the supplement of paper PMC7765376.
Structures can show the parent of a compound that is named as a salt. Whole data set: some 1,500 compounds, median “Excess HSA synergy score (sum over dose matrix of excess over highest single agent)” near 43, cut for the lowest 2% near -900. For the sample, the lowest values were picked, then their nearest neighbours and some compounds at random.

Tested on: PEO-1
Experiment: Excess HSA synergy score (sum over dose matrix of excess over highest single agent) (score (summed % response)); higher = less synergy / more antagonism (negative = synergy)
Conditions: 72 h, read-out: viability/apoptosis luminescence (CellTiter-Glo or Caspase3-Glo / not stated per table)
[1] = matrix design: 6x6, 5-fold dilutions (primary screen)
[2] = matrix design: 10x10, 9-step dilutions (confirmatory)

SMILES	Excess HSA synergy score [1]	Excess HSA synergy score [2]
Nc1ccc(-c2ccc3ncc4ccc(=O)n(-c5cccc(C(F)(F)F)c5)c4c3c2)cn1 [Torin-2] + CC[C@H](NC(=O)[C@H](C)NC)C(=O)N1C[C@@H](O)C[C@H]1Cc1c(-c2[nH]c3cc(F)ccc3c2C[C@@H]2C[C@H](O)CN2C(=O)[C@H](CC)NC(=O)[C@H](C)NC)[nH]c2cc(F)ccc12 [Birinapant]	-80.4	-999
COc1cccc2c1C(=O)c1c(O)c3c(c(O)c1C2=O)C[C@@](O)(C(=O)CO)C[C@@H]3O[C@H]1C[C@H](N)[C@H](O[C@@H]2CCCCO2)[C@H](C)O1 [Pirarubicin] + CC[C@H](NC(=O)[C@H](C)NC)C(=O)N1C[C@@H](O)C[C@H]1Cc1c(-c2[nH]c3cc(F)ccc3c2C[C@@H]2C[C@H](O)CN2C(=O)[C@H](CC)NC(=O)[C@H](C)NC)[nH]c2cc(F)ccc12 [Birinapant]	-150	–
CCC(=O)N1CCN(c2ccc(-n3c(=O)ccc4cnc5ccc(-c6cnc7ccccc7c6)cc5c43)cc2C(F)(F)F)CC1 [Torin-1] + CC[C@H](NC(=O)[C@H](C)NC)C(=O)N1C[C@@H](O)C[C@H]1Cc1c(-c2[nH]c3cc(F)ccc3c2C[C@@H]2C[C@H](O)CN2C(=O)[C@H](CC)NC(=O)[C@H](C)NC)[nH]c2cc(F)ccc12 [Birinapant]	-195	–
CN1CCC(COc2cnc(-c3cccc(Cn4nc(-c5cccc(C#N)c5)ccc4=O)c3)nc2)CC1 + CC[C@H](NC(=O)[C@H](C)NC)C(=O)N1C[C@@H](O)C[C@H]1Cc1c(-c2[nH]c3cc(F)ccc3c2C[C@@H]2C[C@H](O)CN2C(=O)[C@H](CC)NC(=O)[C@H](C)NC)[nH]c2cc(F)ccc12 [Birinapant]	19.6	–
CS(=O)(=O)Oc1ccc2c(NC(N)=O)c(C(=O)c3ccc(Cl)cc3Cl)oc2c1 [Lirimilast] + CC[C@H](NC(=O)[C@H](C)NC)C(=O)N1C[C@@H](O)C[C@H]1Cc1c(-c2[nH]c3cc(F)ccc3c2C[C@@H]2C[C@H](O)CN2C(=O)[C@H](CC)NC(=O)[C@H](C)NC)[nH]c2cc(F)ccc12 [Birinapant]	-20.9	–
CC(=O)[C@]1(O)Cc2c(O)c3c(c(O)c2[C@@H](O[C@H]2C[C@H](N)[C@H](O)[C@H](C)O2)C1)C(=O)c1ccccc1C3=O [Idarubicin hydrochloride] + CC[C@H](NC(=O)[C@H](C)NC)C(=O)N1C[C@@H](O)C[C@H]1Cc1c(-c2[nH]c3cc(F)ccc3c2C[C@@H]2C[C@H](O)CN2C(=O)[C@H](CC)NC(=O)[C@H](C)NC)[nH]c2cc(F)ccc12 [Birinapant]	-126	-1080
NC(=O)c1cccc(-c2cccc(OC(=O)NC3CCCCC3)c2)c1 + CC[C@H](NC(=O)[C@H](C)NC)C(=O)N1C[C@@H](O)C[C@H]1Cc1c(-c2[nH]c3cc(F)ccc3c2C[C@@H]2C[C@H](O)CN2C(=O)[C@H](CC)NC(=O)[C@H](C)NC)[nH]c2cc(F)ccc12 [Birinapant]	46.3	–
CCC(C)SSc1ncc[nH]1 (configuration not stated) + CC[C@H](NC(=O)[C@H](C)NC)C(=O)N1C[C@@H](O)C[C@H]1Cc1c(-c2[nH]c3cc(F)ccc3c2C[C@@H]2C[C@H](O)CN2C(=O)[C@H](CC)NC(=O)[C@H](C)NC)[nH]c2cc(F)ccc12 [Birinapant]	79.6	–
COc1cccc2c1C(=O)c1c(O)c3c(c(O)c1C2=O)C[C@@](O)(C(C)=O)C[C@@H]3O[C@H]1C[C@H](N)[C@H](O)[C@H](C)O1 [Daunorubicin] + CC[C@H](NC(=O)[C@H](C)NC)C(=O)N1C[C@@H](O)C[C@H]1Cc1c(-c2[nH]c3cc(F)ccc3c2C[C@@H]2C[C@H](O)CN2C(=O)[C@H](CC)NC(=O)[C@H](C)NC)[nH]c2cc(F)ccc12 [Birinapant]	-171	–
Cn1cc(-c2ccc3nnc(Sc4ccc5ncccc5c4)n3n2)cn1 + CC[C@H](NC(=O)[C@H](C)NC)C(=O)N1C[C@@H](O)C[C@H]1Cc1c(-c2[nH]c3cc(F)ccc3c2C[C@@H]2C[C@H](O)CN2C(=O)[C@H](CC)NC(=O)[C@H](C)NC)[nH]c2cc(F)ccc12 [Birinapant]	117	–
COc1cc2c(Nc3ccc(Cl)c(Cl)c3F)ncnc2cc1OC[C@@H]1C[C@@H]2CN(C)C[C@@H]2C1 + CC[C@H](NC(=O)[C@H](C)NC)C(=O)N1C[C@@H](O)C[C@H]1Cc1c(-c2[nH]c3cc(F)ccc3c2C[C@@H]2C[C@H](O)CN2C(=O)[C@H](CC)NC(=O)[C@H](C)NC)[nH]c2cc(F)ccc12 [Birinapant]	-5.11	–
COc1cc(OC)cc(-c2ccc3ncc4ccc(=O)n(-c5ccc(N6CCNCC6)c(C(F)(F)F)c5)c4c3c2)c1 + CC[C@H](NC(=O)[C@H](C)NC)C(=O)N1C[C@@H](O)C[C@H]1Cc1c(-c2[nH]c3cc(F)ccc3c2C[C@@H]2C[C@H](O)CN2C(=O)[C@H](CC)NC(=O)[C@H](C)NC)[nH]c2cc(F)ccc12 [Birinapant]	160	–
c1ccc(CNc2nc(NCc3ccccc3)c3ccccc3n2)cc1 + CC[C@H](NC(=O)[C@H](C)NC)C(=O)N1C[C@@H](O)C[C@H]1Cc1c(-c2[nH]c3cc(F)ccc3c2C[C@@H]2C[C@H](O)CN2C(=O)[C@H](CC)NC(=O)[C@H](C)NC)[nH]c2cc(F)ccc12 [Birinapant]	-180	–
Nc1cc(C(F)(F)F)c(-c2cc(N3CCOCC3)nc(N3CCOCC3)n2)cn1 + CC[C@H](NC(=O)[C@H](C)NC)C(=O)N1C[C@@H](O)C[C@H]1Cc1c(-c2[nH]c3cc(F)ccc3c2C[C@@H]2C[C@H](O)CN2C(=O)[C@H](CC)NC(=O)[C@H](C)NC)[nH]c2cc(F)ccc12 [Birinapant]	242	–
CNc1nccc(-c2cccnc2Oc2cc(C(=O)Nc3cccc(C(F)(F)F)c3)ccc2C)n1 + CC[C@H](NC(=O)[C@H](C)NC)C(=O)N1C[C@@H](O)C[C@H]1Cc1c(-c2[nH]c3cc(F)ccc3c2C[C@@H]2C[C@H](O)CN2C(=O)[C@H](CC)NC(=O)[C@H](C)NC)[nH]c2cc(F)ccc12 [Birinapant]	73.8	–
